# Laboratory results: PubChem BioAssay AID686977 (Southern Research Specialized Biocontainment Screening …, 2013)
# Among all 9,400 compounds or so, fewer than 10 were called active. Another 5% or so got no clear call; they are omitted. No rule for the calls is given here. These entries were drawn from the full list. Entries with a potency or affinity are not part of this list.
# Assay: Vibrio cholerae quorum sensing activators, luminescence (AID 686977)
# Settings: V. cholerae quorum sensing reporter, 6 h, stronger effect = higher value; dose 50, dose unit µM unless noted
row,Compound,luminescence
1,CCOC(=O)/C(C#N)=C\c1ccc(N2CCN(C)CC2)cc1,0 (inactive)
2,CCOC(=O)C1CCN(C(=O)C2CCN(S(=O)(=O)c3cccc4cccnc34)CC2)CC1,0 (inactive)
3,Cc1n[nH]c(=S)c2nn(-c3ccccc3F)c(C)c12,0 (inactive)
4,Cn1c(C(=O)N2CCN(Cc3ccc4c(c3)OCO4)CC2)cc2c(=O)n(C)c3ccccc3c21,0 (inactive)
5,CCC(Cc1ccccc1)NC(=O)CN1C(=O)CSc2ncccc21 (centres undefined),0 (inactive)
6,OCCN1CCN(c2ncnc3ccc(Br)cc23)CC1,200 (inactive)
7,CC1=CC(C)(C)N(S(=O)(=O)c2ccc(F)cc2)c2ccccc21,0 (inactive)
8,COc1ccc(C(=O)Nc2cc3c(cc2C#N)OCO3)cc1S(=O)(=O)NCc1ccco1,0 (inactive)
9,CCOC(=O)c1c(C)nc2ccccc2c1C,40 (inactive)
10,CCc1nn(CC(=O)NCCCN2CCc3ccccc3C2)c(=O)c2cc3sccc3n12,0 (inactive)
11,COc1ccc(-n2nnnc2SCC#CCO)cc1,0 (inactive)
12,Cc1nnc(SCC(=O)NCc2ccco2)n1Cc1ccccc1,0 (inactive)
13,CC(C)OC(=O)CSc1nnc(-c2ccccc2)n1N,40 (inactive)
14,O=c1c2ccccc2nnn1CSc1nnc(-c2cccnc2)n1-c1ccccc1F,0 (inactive)
15,O=[N+]([O-])c1cc(-c2cnc3ccccc3n2)ccc1Oc1ccc(F)cc1,40 (inactive)
16,Cc1ccc(CN(C)C(=O)C2CCCN2C(=O)c2cccs2)o1 (centres undefined),320 (inactive)
17,CCn1cc(S(=O)(=O)CC(=O)Nc2cc(C)on2)c2ccccc21,0 (inactive)
18,CCCCN(C(=O)c1cnc2n(c1=O)CCS2)c1ccccc1,0 (inactive)
19,CCc1nc2c(cnn2-c2ccc(F)cc2)c(=O)n1-c1ccc(N2CCC(C)CC2)cc1,0 (inactive)
20,O=C(NCC(c1cccnc1)N1CCN(c2ccccc2F)CC1)c1ccco1 (centres undefined),0 (inactive)
21,CCC(C)NC(=O)CS(=O)Cc1nc(-c2cccc(OC)c2)oc1C (centres undefined),40 (inactive)
22,Cc1ccc(-c2nnc(SCc3nc(N)nc(Nc4ccccc4C)n3)n2N)cc1,0 (inactive)
23,O=C(NCc1ccco1)c1nnc(Cc2ccc(Cl)cc2)o1,0 (inactive)
24,CCOC(=O)C1=C(c2ccccc2)O/C(=C(\C(=O)OC)C(F)(F)F)S1,40 (inactive)
25,COc1ccc(C2N(C(=O)CN3CCOCC3)CCN2S(=O)(=O)c2ccccc2)cc1 (centres undefined),0 (inactive)

row,Compound,luminescence
1,Cc1cccc(N2CCN(C(=O)CN3CCOc4ccccc43)CC2C)c1 (centres undefined),0 (inactive)
2,Cc1onc(-c2ccccc2Cl)c1C(=O)Nc1cccc(-c2nc3ncccn3c2C)c1,40 (inactive)
3,CC(=O)CC(c1ccccc1)S(=O)(=O)c1ccc(C)cc1 (centres undefined),40 (inactive)
4,CCN(CC)c1ncnc2sc(C(=O)N3CCN(c4ccc(OC)cc4)CC3)c(C)c12,160 (inactive)
5,c1cc2c3c(cccc3c1)NC1(CCCCC1)N2,40 (inactive)
6,O=C(Nc1ccc(Cc2ccncc2)cc1)c1ccc(Cl)c([N+](=O)[O-])c1,0 (inactive)
7,COc1cccc(S(=O)(=O)NCc2ccc(C(=O)NCC3CCCO3)cc2)c1 (centres undefined),40 (inactive)
8,O=C(Nc1ccc2c(c1)OCCO2)c1ccc(CN2CCOCC2)cc1,0 (inactive)
9,COCCOC(=O)C1=C(C)NC2=C(C(=O)CC(c3cccs3)C2)C1c1ccsc1 (centres undefined),40 (inactive)
10,CCN1CCN(c2nc3c(c(=O)[nH]c(=O)n3C)n2CCSc2nc3ccccc3s2)CC1,0 (inactive)
11,CCc1ccc(C2CC(c3ccc(F)cc3)Nc3nc(N)nn32)cc1 (centres undefined),40 (inactive)
12,COc1ccccc1C(=O)N1CCNC(=O)C1CC(=O)Nc1cccc(C)c1 (centres undefined),0 (inactive)
13,O=C(O)c1[nH]c2ccccc2c1CC(=O)N1CCOCC1,0 (inactive)
14,Cc1cc(C(=O)Nc2c(C)nn(Cc3ccc(F)cc3)c2C)on1,0 (inactive)
15,COC(=O)c1ccc(NC(=O)CN(Cc2ccc(Cl)cc2)S(C)(=O)=O)cc1,0 (inactive)
16,CC(C)SCCCOc1ccc(C(C)(C)C)cc1,0 (inactive)
17,CCOC(=O)C1CCCN(c2c(NCCCN(C)c3ccccc3)c(=O)c2=O)C1 (centres undefined),0 (inactive)
18,COC(=O)c1ccc(NC(=O)CSc2nnc(COc3ccc4c(c3)CCCC4)o2)cc1,40 (inactive)
19,CCC(=O)NCCCOc1ccccc1,0 (inactive)
20,O=C(Nc1ccc2c(c1)CCC2)c1cc(S(=O)(=O)N2CCN(c3ccccc3)CC2)ccc1Cl,0 (inactive)
21,CCOC(=O)c1sc2nc(C)cc(C)c2c1NC(=O)c1ccco1,0 (inactive)
22,CCOC(=O)N1CCC(NC(=O)C(Cc2ccccc2)NC(=O)C2CCCCC2)CC1 (centres undefined),0 (inactive)
23,CCOc1cc(N2CCOCC2)c(OCC)cc1NC(=O)CN1CCc2ccccc2C1,0 (inactive)
24,CCn1ncc(C2=NOC(C(=O)NCc3ccc(OC)cc3)C2)c1C (centres undefined),0 (inactive)
25,COc1ccc(-n2c(Cn3c(=O)sc4ccccc43)nnc2SCC(=O)N2CCCCC2)cc1,0 (inactive)

row,Compound,luminescence
1,COc1ccc(NC(=O)c2c(NC(=O)CNCc3ccco3)sc3c2CCC3)c(OC)c1,40 (inactive)
2,COC(=O)c1nc2cc(C)ccn2c1F,40 (inactive)
3,Cc1ccc(NS(=O)(=O)c2cc(C(N)=O)ccc2C)cc1,0 (inactive)
4,Cc1ccc([N+](=O)[O-])cc1N=Cc1ccc(Br)s1,40 (inactive)
5,CC(=O)N(c1ccc(Br)cc1)C1C=CS(=O)(=O)C1 (centres undefined),0 (inactive)
6,Cc1cc2ccccc2n1CCNC(=O)c1cccs1,0 (inactive)
7,Cc1cc(C)nc(NC(=O)c2cnc3sccn3c2=O)n1,0 (inactive)
8,CCn1c(=O)cc(OCC(=O)NCCC(C)C)c2ccccc21,40 (inactive)
9,C=CCNC(=O)CN(c1cccc(Br)c1)S(C)(=O)=O,0 (inactive)
10,CCOC(=O)c1c(-c2ccccc2)csc1NC(=O)c1ccc(S(=O)(=O)N2CC(C)OC(C)C2)cc1 (centres undefined),40 (inactive)
11,COc1cc(C(=O)N(Cc2cccc(Cl)c2)C2CCS(=O)(=O)C2)cc(OC)c1OC (centres undefined),40 (inactive)
12,Cc1ccc2oc(=O)c3cnn(CC(=O)NC4CCN(Cc5ccccc5)CC4)c3c2c1,0 (inactive)
13,CC(C)C(=O)Nc1nc2cc3c(cc2s1)OCO3,0 (inactive)
14,COC(=O)c1[nH]c2cc(OC)ccc2c1NC(=O)CCN1CCN(c2ccccc2)CC1,40 (inactive)
15,O=C(Nc1cccc(F)c1)c1cccnc1N1CCOCC1,80 (inactive)
16,COc1ccccc1N1CCN(C(=O)Oc2ccccc2)CC1,0 (inactive)
17,COc1cc(S(=O)(=O)N2CCC(N3CCCCC3)CC2)ccc1-n1cnnn1,0 (inactive)
18,CC(Oc1ccc(-c2ccccc2)c(F)c1)c1ccn(S(=O)(=O)c2ccc(F)cc2)n1 (centres undefined),120 (inactive)
19,COc1ccccc1NC(=O)C1=C(C)NC(=O)NC1c1ccc(C)cc1 (centres undefined),80 (inactive)
20,O=C(O)CCCSCC(=O)Nc1ccccc1,0 (inactive)
21,O=C(C[n+]1ccc(C(=O)N/N=C/c2ccc(OCc3ccccc3)cc2)cc1)c1ccccc1,0 (inactive)
22,CCOC(=O)C1=C(C)Nc2nnnn2C1c1ccc(OC)c(Br)c1 (centres undefined),0 (inactive)
23,Cc1c(Cl)cccc1NC(=O)CN1C(=O)CSc2ncccc21,0 (inactive)
24,O=c1cc(NC2CCCCC2)c2ccccc2o1,0 (inactive)
25,CCOc1ccc(CNC(=O)C(CC)n2nc(C)n3c(cc4occc43)c2=O)cc1OC (centres undefined),0 (inactive)

row,Compound,luminescence
1,CNc1ccccc1-c1nc2ccccc2n(C)c1=O,0 (inactive)
2,O=C(Nc1ccc(Cl)cn1)C1CCCN1S(=O)(=O)c1ccc(Cl)cc1 (centres undefined),0 (inactive)
3,CCC(Oc1ccccc1)C(=O)Nc1ccccc1OC (centres undefined),0 (inactive)
4,CCOCCn1c(SCCc2ccccc2)nc2c1c(=O)[nH]c(=O)n2C,0 (inactive)
5,Cc1nn(C2CCS(=O)(=O)C2)c(Cl)c1/C=C/C(=O)OCC(=O)Nc1ccccc1OC(F)F (centres undefined),0 (inactive)
6,COc1ccc(S(=O)(=O)Cc2ccc(C(=O)NCc3ccccn3)o2)cc1,0 (inactive)
7,CCOC(=O)N1CCN(C(=O)CSc2nc3c([nH]c4ccccc43)c(=O)n2C)CC1,40 (inactive)
8,C#CCN1C(=O)C2C(C(=O)NC)C3C=CC2(O3)C1C(=O)NCc1ccc(OC)cc1 (centres undefined),40 (inactive)
9,CCCNC(=O)C(NS(=O)(=O)c1ccc2c(c1)c(=O)n(C)c(=O)n2C)c1ccccc1 (centres undefined),40 (inactive)
10,CN[C@H]1[C@@H](O)[C@H](O[C@H]2[C@@H](O)[C@@H](OC3OC(CN)=CCC3N)[C@H](N)C[C@@H]2N)OC[C@@]1(C)O (some centres undefined),"40 [dose 10, dose unit µg/mL] (inactive)"
11,CCc1ccc(CCC(=O)Nc2ccc(C)c(C)c2)o1,0 (inactive)
12,CCc1cccc(OCCOCCN2CCCC2)c1,40 (inactive)
13,CCOC(=O)c1ccccc1NC(=O)c1cc(S(=O)(=O)N2CCOCC2)ccc1F,0 (inactive)
14,Cc1ccc(S(=O)(=O)CCc2nnc(NC(=O)C3CCCO3)s2)cc1 (centres undefined),0 (inactive)
15,COC(=O)c1cc(-c2ccc(Br)cc2)n[nH]1,0 (inactive)
16,CN(C)S(=O)(=O)c1ccc(S(=O)(=O)N2CCN(CCC#N)CC2)cc1,40 (inactive)
17,COc1cc(C2Nc3ccc4ncccc4c3C3=C2C(=O)CC(C)(C)C3)cc(OC)c1O (centres undefined),0 (inactive)
18,CN(CC(=O)N1CCc2ccccc2C1)S(=O)(=O)c1ccc2c(c1)c(=O)n(C)c(=O)n2C,40 (inactive)
19,CCOc1ccc(CCNC(=O)Cn2c(=O)oc3ccccc32)cc1OCC,0 (inactive)
20,COC(=O)c1cc(=O)n(CCc2ccc(OC)c(OC)c2)c(=Nc2ccc(F)c(Cl)c2)s1,40 (inactive)
21,CCc1nnc(NC(=O)CSc2nnc(-c3ccco3)n2C)s1,0 (inactive)
22,CN/C(=C/[N+](=O)[O-])NCCSCc1csc(CN(C)C)n1,"0 [dose 10, dose unit µg/mL] (inactive)"
23,CCCCCCN1CC(O)=C(c2ccccc2)C1=N,0 (inactive)
24,CC1CCN(C(=O)CSc2nc3c(cnn3-c3ccc(Cl)cc3)c(=O)[nH]2)CC1,0 (inactive)
